# Screens as filed in PubChem.
# A selection: hits, their analogues and other compounds. The true share with any hit is near 3.1%.
# TSHR antag = antagonists of human thyroid stimulating hormone receptor; P16473; TSHR-expressing cells, TSH-stimulated cAMP HTRF, 2 h; stronger effect = lower value; activity change, negative = inhibition, % at 11.5 µM; 330,000 tested, 0.2% active; AID 504810;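 active means activity change below a set negative limit, meaning inhibition stronger than a set level, cut at about -70% in these data; inconclusive means activity change between two set negative limits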
#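 TSHR-expressing cells, 200/well, pre-treated with compound, then stimulated with EC80 TSH (4nM final) for 2 hours at 37 deg C. cAMP measured by competitive HTRF: anti-cAMP cryptate antibody in lysis buffer plus cAMP-d2, read after 30 minutes at room temperature.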
# uPA surface inh = blocks generation of uPA at the cell surface | 330,000 tested, 0.31% active | Potency, µM (titrated, usually from 38.3 µM), hits mostly inhibitors | AID 540303 | cell surface uPA generation assay, qHTS; active means well fitted inhibition curve with a large enough effect; inconclusive means small, poorly fitted or top-dose-only effect; inactive means no such curve, though single readings can be large or run the other way; tested in mouse RAW 264.7 cells; further: nearly all actives have a fitted effect of over 55% in size
# PTAP TSG101 blk = blocks PTAP/TSG101 interaction to inhibit HIV-1 budding; Potency, µM (titrated, usually from 115 µM), hits mostly inhibitors; 340,000 tested, under 10 active; Fluorescence polarization, FITC-PTAP peptide / Tsg101 binding; active means well fitted inhibition curve with a large enough effect in the main read-out, with a control signal flat, not every such curve was filed as active; inconclusive means small, poorly fitted or top-dose-only effect, or effect the other way, or a change in a side signal; inactive means no such curve, though single readings can be large or run the other way
# Target sequence (Q99816 whole entry, looked up): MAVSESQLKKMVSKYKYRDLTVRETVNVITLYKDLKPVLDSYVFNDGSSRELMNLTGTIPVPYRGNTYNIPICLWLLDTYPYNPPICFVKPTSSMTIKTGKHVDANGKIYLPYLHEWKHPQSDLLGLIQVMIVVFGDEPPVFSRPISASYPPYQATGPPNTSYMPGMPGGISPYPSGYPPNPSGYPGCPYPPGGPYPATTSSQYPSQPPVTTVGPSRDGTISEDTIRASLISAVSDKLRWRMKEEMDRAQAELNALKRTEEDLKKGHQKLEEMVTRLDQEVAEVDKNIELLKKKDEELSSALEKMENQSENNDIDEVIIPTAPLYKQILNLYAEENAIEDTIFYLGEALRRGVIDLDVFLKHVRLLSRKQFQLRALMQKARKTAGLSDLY
#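 FP read-out: FITC-PTAP peptide, 50 nM final, binding Tsg101 binding domain, 10 uM final; 20 min, r.t.; 10 mM HEPES pH 7.5, 0.15 M NaCl, 0.01% Tween 20, 3 mM EDTA, 0.1 mM TCEP.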
# VDR inhibitor = blocks the human vitamin D receptor; 400,000 tested, 0.93% active; VDR-SRC2-3 peptide fluorescence polarization, 2 h; P11473; Potency, µM, usual class: inhibitors
#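 Reagent solutions, kept cold and dark, are dispensed first; compounds are then pinned in at 23 nl, plates briefly spun, and incubated 2 h at ambient temperature. Inhibition of VDR–SRC2-3 peptide binding is read by fluorescence polarization.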
# PLK1 PBD block = inhibitors of human PLK1 polo-box domain binding. Plk1 PBD binding of FITC phosphopeptide, fluorescence polarization. Potency, µM, usual class: inhibitors. 360,000 tested, 2.8% active. P53350; further: series mostly up to about 57 µM; nearly all actives have a fitted effect of over 65% in size
# USP1-UAF1 confirm = USP1-UAF1 deubiquitinase inhibition validated; Ub-Rhodamine cleavage, fluorescence kinetic read; Potency, µM (top dose mostly 114 µM), most hits filed as inhibitors; 50 tested, 50% active; shares compounds with VDR inhibitor
# VDR inh confirm = inhibits human vitamin D receptor, primary hit validation; shares compounds with VDR inhibitor; VDR-coactivator inhibition assay, qHTS confirmation; Potency, µM, usual class: inhibitors; 840 tested, 89% active
# VDR FP = VDR (human) coactivator binding inhibition, fluorescein polarization | shares compounds with VDR inhibitor | VDR-coactivator binding, fluorescein fluorescence polarization | Potency, µM (top dose mostly 57.1 µM), actives largely listed as inhibitors | 840 tested, 48% active
# VDR bla reporter = inhibits human VDR in beta-lactamase reporter cells; 840 tested, 23% active; VDR beta-lactamase reporter cells, FRET ratio; cells co-treated with VDR agonist LG190178; shares compounds with VDR inhibitor; AID 602202; Potency, µM (highest dose often 46.1 µM), actives largely listed as inhibitors
# VDR viability = cytotoxic in counter-screen for VDR inhibitors; shares compounds with VDR inhibitor; cytotoxicity counter-screen, cell viability, qHTS; Potency, µM (highest dose often 48.3 µM), usual class: cytotoxic; 840 tested, 18% active; AID 602204; further: nearly all actives have a fitted effect of over 75% in size
# Numbers stand for hits; . = inactive; ? = inconclusive; / = no result shown. Unless noted, the call rests on the fitted dose curve; in most records, active means well fitted curve in the direction sought with a large enough effect; inconclusive means small, poorly fitted or top-dose-only effect, or another doubt; inactive means no such curve, though single readings can be large; an effect the other way counts as inactive or inconclusive.
SMILES,TSHR antag,uPA surface inh,PTAP TSG101 blk,VDR inhibitor,PLK1 PBD block,VDR inh confirm,VDR FP,VDR bla reporter,VDR viability,others
COc1cc(NCC(=O)Nc2cccc(S(=O)(=O)N3CCCCC3)c2)cc(OC)c1OC,.,.,.,.,.,/,/,/,/,
CCOc1ccc(/C=C/C(=O)Nc2sc3c(c2C(=O)OC)C(C(=O)OC)CC3)cc1 (centres undefined),/,/,/,22.4µM,/,?,3.55µM,13µM,?,
C=C1CCC2[C@](C)(CO)C(O)CC[C@]2(C)C1C/C=C1/C(=O)OCC1O (some centres undefined),/,/,/,.,/,/,/,/,/,
CCOC(=O)c1c(NC(=O)CSc2nnnn2-c2ccc(OC)cc2)sc(C)c1C,.,/,.,17.8µM,2.12µM,?,?,.,.,
CC(C)Oc1ccc(C(=O)NC2=NCCS2)cc1,.,.,.,79µM,27µM,24,?,.,.,
CS(=O)(=O)c1nc(-c2ccccc2)cc(C(F)(F)F)n1,.,.,.,?,23.8µM,8.91,4.47µM,18.4µM,23.8µM,
Cc1nc2c(=O)[nH]c(=S)n(C)c2nc1C,.,.,.,50µM,3µM,15,?,.,?,
CCc1cnc2c(c1SCC(=O)NCc1ccccc1Cl)c(=O)n(C)c(=O)n2C,/,/,/,.,/,/,/,/,/,
O=C(CSc1cn(CC(=O)N2CCOCC2)c2ccccc12)Nc1ccccc1F,/,/,/,.,/,/,/,/,/,
Cn1c(Cn2c(=O)sc3ccccc32)nnc1SCC(=O)NC1CCCCC1,.,.,.,.,?,/,/,/,/,
COC(=O)c1sc(=S)n(-c2cc(F)ccc2F)c1N,.,/,.,79.4µM,13.4µM,18.9,?,.,.,
C=CCNc1nc(-c2cccs2)c(CC(=O)O)s1,.,.,.,.,?,/,/,/,/,
O=C(O)C(Cc1ccccc1)N1C(=O)/C(=C/c2ccccc2)SC1=S (centres undefined),.,.,.,?,?,/,/,/,/,
O=C(COc1ccccc1/C=C\c1[nH]c(=O)[nH]c(=O)c1[N+](=O)[O-])Nc1ccccc1,.,.,.,20µM,.,4.2,?,.,?,
CC(=O)NC(c1ccc(C)cc1)c1cc(Cl)c2cccnc2c1O (centres undefined),.,.,.,.,.,/,/,/,/,
COc1ccc(Cl)cc1NC(=O)C1CCCN(c2ncnc3onc(C)c23)C1 (centres undefined),/,/,/,.,/,/,/,/,/,
Fc1ccc(N=C2NN=C(c3cc(F)ccc3F)CS2)cc1,.,.,.,31.6µM,?,?,?,.,?,
CCOC(=O)/C(=C/c1ccc(OC(F)F)cc1)C1=Nn2c(nnc2-c2ccc(Cl)cc2)SC1,/,.,.,8.91µM,?,3.36,3.55µM,?,20.6µM,
COP(=O)(OC)OC(C(=O)c1ccccc1)c1ccc(Cl)cc1 (centres undefined),/,/,/,/,.,/,/,/,/,
O=C(CCS(=O)(=O)c1nc(-c2cccs2)cc(C(F)(F)F)n1)Nc1cc(Br)ccc1O,/,/,/,11µM,/,3.2,3.5µM,.,?,
Cc1ccc(S(=O)(=O)/N=C(/NC(=S)Nc2cccc(C)c2)c2ccccc2)cc1,.,.,.,?,?,/,/,/,/,
Cc1cccc(C(=O)Nc2cccc(C(=O)N/N=C/c3cccc(C)n3)c2)c1,.,.,.,.,.,/,/,/,/,
O=c1c(Cl)c(Cl)cnn1Cc1nnc(-c2ccc(Cl)cc2)o1,.,.,.,?,?,?,?,?,?,
CCOC(=O)/C(=C\c1ccc(OC(F)F)cc1)C1=Nn2c(nnc2-c2ccc(Cl)cc2)SC1,.,.,.,15.8µM,?,5.97,?,16.4µM,13µM,
COCCCNC(=O)c1ccc2c3c(onc13)-c1ccccc1C2=O,.,.,?,35.5µM,5.32µM,3.77,?,?,?,
SMILES,TSHR antag,uPA surface inh,PTAP TSG101 blk,VDR inhibitor,PLK1 PBD block,VDR inh confirm,VDR FP,VDR bla reporter,VDR viability,others
CCOc1cc(/C=C2\N=C(C)OC2=O)cc(Br)c1OCC(=O)OC,.,.,.,20µM,?,11,?,.,.,
Cc1ccc(/C=C2/SC(=O)NC2=S)o1,.,.,.,35µM,19µM,24,22µM,.,.,
Cc1ccc(C(=O)/C=C/c2ccc3ncccc3c2)cc1,.,.,.,22µM,.,12,?,?,?,
O=C1Nc2ccccc2/C1=C/C(=O)c1cccs1,.,.,.,?,16.8µM,11.2,10µM,?,.,
CCOc1ccc(/C=C/C(=O)c2c(O)cc(C)oc2=O)cc1,.,.,.,?,.,16,25µM,?,12µM,
O=C(Nc1ccc(OC(F)F)cc1)c1nc(S(=O)(=O)Cc2ccccc2F)ncc1Cl,/,/,/,/,/,6.31,3.98µM,16.4µM,16.8µM,
Cn1c(=S)c2[nH]c(SCCN3CCCC3)nc2n(C)c1=O,.,.,.,?,.,/,/,/,/,
COc1ccc(Cl)cc1NC(=O)CN(C)C(=O)c1cc2ccccc2cc1O,.,.,.,.,.,/,/,/,/,
CCOC(=O)c1sc(=S)n(-c2cc(OC)ccc2OC)c1N,.,.,.,20µM,2.67µM,26.7,3.55µM,.,.,
COc1ccc(OC)c(/C=N/NC(=O)CN2CCSCC2)c1,.,.,.,.,.,/,/,/,/,
Cc1nc2c3cc(F)ccc3n(Cc3ccccc3)c2s1,.,?,.,50.1µM,.,?,?,?,.,
COC(=O)c1ccccc1NC(=O)CSc1nc2sc3c(c2c(=O)[nH]1)CCCC3,/,/,/,14.1µM,/,?,3.98µM,.,.,
Cc1cc(C)cc(Oc2nc3ccccn3c(=O)c2/C=C(\C#N)c2nc3ccccc3s2)c1,/,/,/,.,/,/,/,/,/,
OCCN1CCN(CC/C=C2/c3ccccc3Sc3ccc(C(F)(F)F)cc32)CC1,.,.,.,?,.,/,/,/,/,USP1-UAF1 confirm=?
CC(=O)Nc1sc(N/N=C\c2ccccc2F)nc1-c1cccs1,.,.,.,50µM,.,2.4,2.2µM,.,?,
O=C1c2ccccc2CCC1CNCCc1ccc(O)cc1 (centres undefined),/,/,/,2.8µM,/,14,28µM,?,?,
COc1ccc(-c2nn3c(COc4ccccc4)nnc3s2)cc1OC,.,.,.,.,?,/,/,/,/,
O=C1C(Cl)=C(NC(=O)c2ccccc2)C(=O)C(Cl)=C1NC(=O)c1ccccc1,-85,.,.,35µM,1.3µM,4.2,?,3.7µM,12µM,
O=C(/C=C/c1ccc(Br)cc1)c1ccc(NC2=NCCCS2)cc1,.,?,.,22.4µM,.,15,10µM,?,18.4µM,
Cc1ccc2cc(C3CC(c4cccs4)=NN3S(C)(=O)=O)c(Cl)nc2c1 (centres undefined),.,.,.,.,.,/,/,/,/,
